ST2 inh: blocks human ST2 binding to IL-33. AlphaLISA ST2-Fc/biotin-IL-33 interaction, 1 h. inhibition, % for hits at 17 µM. actives 2.3% (n = 78,000); in the data active = inhibition above about 30%
Target sequence (Q01638 whole entry, looked up): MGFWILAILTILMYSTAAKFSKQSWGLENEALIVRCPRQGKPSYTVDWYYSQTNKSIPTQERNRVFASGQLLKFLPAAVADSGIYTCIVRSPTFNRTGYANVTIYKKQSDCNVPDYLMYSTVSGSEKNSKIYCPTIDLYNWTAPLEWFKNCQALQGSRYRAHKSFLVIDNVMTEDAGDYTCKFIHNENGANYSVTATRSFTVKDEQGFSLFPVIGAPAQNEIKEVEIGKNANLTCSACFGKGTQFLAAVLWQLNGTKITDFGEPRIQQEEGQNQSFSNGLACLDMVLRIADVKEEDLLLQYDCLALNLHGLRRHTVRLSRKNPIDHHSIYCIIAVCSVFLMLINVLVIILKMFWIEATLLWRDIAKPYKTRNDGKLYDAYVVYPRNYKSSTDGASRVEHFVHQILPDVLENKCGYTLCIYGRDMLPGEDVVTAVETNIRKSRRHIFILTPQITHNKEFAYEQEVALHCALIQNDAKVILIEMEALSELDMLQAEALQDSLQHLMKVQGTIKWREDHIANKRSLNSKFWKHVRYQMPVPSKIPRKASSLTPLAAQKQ
The depositor's hits bear a star; i = inactive. Many of the other results were omitted from the sample, so hits are more common in it than they were.

SMILES	ST2 inh
Cc1ccc2oc(/C=C/c3nc4cc(C)ccc4o3)nc2c1	i
O=C1Nc2ccc(Br)cc2/C1=C/c1ccsc1	39%*
Cc1ccc2c(Cl)c(C(=O)Nc3ccncc3)sc2c1	i
Cc1c(O)ccc(/C(O)=C/c2nc3ccccc3s2)c1O	i
C=C(C)CN(CC)S(=O)(=O)c1sc2c(c1C(=O)OC)CCN(Cc1cc(Cl)ccc1O)C2	i
CCc1ncc(C(=O)NCc2cccnc2Oc2ccc(C)nc2)cn1	i
O=c1c2cnn(-c3ccccc3)c2ncn1Cc1ccc(Cl)cc1Cl	i
Cc1cc(N(C)C)nc(N2CCN(S(=O)(=O)c3ccc(F)cc3)CC2)n1	i
Cc1ccccc1-c1nc2cc(N=Cc3cc([N+](=O)[O-])ccc3O)ccc2o1	i
CC1C(=O)C(C)C(c2ccccc2O)NC1c1ccccc1O (stereo not drawn)	i
COc1cc(/C=C2\C(=O)N(c3ccc(Cl)c(C(=O)O)c3)N=C2C)cc(OC)c1OC	56%*
O=[N+]([O-])c1ccc(C2SCCN2S(=O)(=O)c2ccc(I)cc2)cc1 (stereo not drawn)	i
C[C@@H]1CC[C@@]2(C)C(CO)=CCC[C@@H]2[C@@]1(C)CC/C(=C/C(=O)O)CO	36%*
O=S(=O)(Cc1noc([C@@H]2C[C@@H](O)CN2Cc2cc3ccccc3o2)n1)c1ccc(F)cc1	i
COc1ccc(CN2C[C@H](O)C[C@H]2c2nc(-c3ccccc3)no2)cc1	i
O=C(O)CCC(=O)N1Cc2[nH]cnc2C[C@H]1c1nc(-c2ccc(C(F)(F)F)cc2)no1	i
Cc1nc(CN(C(=O)c2ccc(C3CCCO3)s2)C(C)C)no1 (stereo not drawn)	i
Cc1cc(Br)c2c3c(c(N)c(=O)[nH]c13)-c1ccccc1C2=O	45%*
Cc1cccc(C2=N/C(=C\c3ccccc3)C(=O)O2)c1	46%*
CC(C)Oc1cccc(C(=O)Nc2cc(-c3nc4ncccc4o3)ccc2Cl)c1	i
O=C(CSc1nc2ccccc2s1)c1ccccc1	i
COc1ccc(CN2CCN(Cc3cccc([N+](=O)[O-])c3)CC2)c(OC)c1OC	i
CN1CC(n2cnc(-c3ccccc3)c2-c2ccccc2C(=O)O)CCC1=O (stereo not drawn)	i
O=C(CCS(=O)(=O)c1cccc2nsnc12)Nc1cccc(F)c1	i
CCOc1cc(/C=C2/C=C(c3ccc(C)cc3)OC2=O)ccc1O	31%*
SMILES	ST2 inh
O=C(O)c1cccc(NC2=CC(=NS(=O)(=O)c3cccs3)c3ccccc3C2=O)c1	40%*
O=[N+]([O-])c1ccc(C2CNC(c3ccc4c(c3)OCO4)O2)cc1 (stereo not drawn)	i
CC1(C)CC(=O)C=C(C(=O)N2CCCC(CO)(CCOc3ccccc3)C2)O1 (stereo not drawn)	i
COc1ccc(NC2CS(=O)(=O)CC2OC(=O)c2ccccc2)cc1 (stereo not drawn)	i
O=C(c1ccccc1)N1CCCCC1	i
COc1ccc(C2=NN(C(=O)CCC(=O)O)C(c3cc4ccc(C)cc4nc3Cl)C2)cc1 (stereo not drawn)	i
O=C(Cc1c(C(=O)O)[nH]c2ccc(Cl)cc12)NCc1ccc(F)cc1Cl	i
Cn1c2nc3ccc(Br)cc3c-2nc2ccccc21	37%*
CC(C)c1[nH]nc2c1C1(CCN(Cc3ccccc3)CC1)C(C#N)=C(N)O2	31%*
CC(=O)NC(c1ccc(Cl)cc1Cl)c1ccc2cccnc2c1O (stereo not drawn)	i
CCOc1ccc(S(=O)(=O)NCC(=O)O)cc1	i
Oc1cccc2ccc(/C=C/c3cc4c(cc3Br)OCO4)nc12	32%*
O=C(c1ccc(F)cc1)N(Cc1ccccc1)Cc1ccccc1	i
CCCCn1c(CN2CCN(Cc3ccccc3)CC2)nc2c1c(=O)[nH]c(=O)n2C	i
O=C(C[C@@H]1CCNC[C@@H]1Cc1cc(COc2ccccc2)on1)N1CCN(c2ccccc2)CC1	42%*
CC1=NN(c2ccc(C(=O)O)cc2)C(=O)/C1=C\c1ccc(Br)cc1	i
COc1ccc(-n2ncc3c(Nc4ccc(OC)cc4OC)ncnc32)cc1	i
Cc1[nH]ncc1C(=O)N1CCC2(CCCN(CCCc3ccccc3)C2)C1 (stereo not drawn)	i
CC(C)C(=O)Nc1cccc(-c2ccn[nH]2)c1	i
Cc1ccc(N2C(=O)C3C(C2=O)C2(C)C=CC3(C)O2)c(C)c1 (stereo not drawn)	i
Cc1ccc(S(=O)(=O)N(c2ccccc2N2CCOCC2)C(F)F)cc1	i
Cc1cc(C(=O)N2CCC(n3nccc3NC(=O)CCCc3ccccc3)CC2)n(C)n1	i
CC1=C(C(=O)OC2CCCCC2)C(c2ccccc2F)n2ncnc2N1 (stereo not drawn)	i
CC(=O)Nc1ccc(S(=O)(=O)N2C[C@@H]3C[C@H](C2)c2c(/C=C/c4ccc(Cl)cc4)ccc(=O)n2C3)cc1	i
Cc1cc2ccccc2n1CCNC(=O)COc1ccc(Cl)cc1Cl	i
Cc1cc(C)n(CCCN(C)C(=O)c2cnn3ccn(C)c23)n1	i
CC(=O)c1ccc(NC(=O)C(Cc2ccccc2)N2C(=O)c3ccccc3C2=O)cc1 (stereo not drawn)	i
O=C(Nc1ccccc1)N1Cc2[nH]cnc2C[C@H]1c1nc(-c2ccc3ccccc3c2)no1	38%*
COc1ccccc1Cc1nc(-c2cccc([N+](=O)[O-])c2)no1	32%*
O=C1N=C(N2CCCC2)S/C1=C/c1cccc(O)c1	i
